From PubChem BioAssay (EPA / NIEHS) come the findings set out here.

“And” between values parts separate entries of the source, which are not always exact repeats. Identical values can stand only once. Records with an inconclusive call do not appear. More than one record can exist for a structure, and the calls need not agree. The source made the active and inactive calls. How the source made its calls: active means hit-call score of the fitted dose curve at least 0.9, where 1 is the maximum; inconclusive means response in the unintended direction; inactive means score below 0.9.

Chain of rat Peripheral-type Benzodiazepine Receptor (PBR), Tspo (gene 24230) (P16257 whole entry, looked up): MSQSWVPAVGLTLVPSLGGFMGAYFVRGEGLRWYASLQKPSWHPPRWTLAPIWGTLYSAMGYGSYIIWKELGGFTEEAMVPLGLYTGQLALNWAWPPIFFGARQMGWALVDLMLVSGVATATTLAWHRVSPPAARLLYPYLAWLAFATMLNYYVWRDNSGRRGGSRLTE

The assay has as its target rat Peripheral-type Benzodiazepine Receptor (PBR), Tspo (gene 24230) (UniProt P16257). In words: NVS_MP_rPBR: NovaScreen (NVS) Membrane Protein Assay for rat Peripheral-type Benzodiazepine Receptor (PBR) (AID 2283335). Here is the method:
NVS_MP_rPBR is a biochemical, single-readout assay that uses extracted gene-proteins from Rat kidney membranes in a tissue-based cell-free assay. Measurements were taken 1 hour after chemical dosing in a 48-well plate.NVS_MP_rPBR is one of one assay component(s) measured or calculated from the NVS_MP_rPBR assay. It is designed to make measurements of radioligand binding, a form of binding reporter, as detected with scintillation counting signals by Filter-based radiodetection technology.Data from the assay component NVS_MP_rPBR was analyzed into 1 assay endpoint. This assay endpoint, NVS_MP_rPBR, was analyzed in the positive analysis fitting direction relative to DMSO as the negative control and baseline of activity. Using a type of binding reporter, loss-of-signal activity can be used to understand changes in the binding as they relate to the gene Tspo. Furthermore, this assay endpoint can be referred to as a primary readout, because the performed assay has only produced 1 assay endpoint. To generalize the intended target to other relatable targets, this assay endpoint is annotated to the transporter intended target family, where the subfamily is cholesterol transporter.
Binding assays used specific radioligands (tritiated, iodinated) with non-radioactive competitive displacement ligands in agonist or antagonist protocols (as indicated) and various reference compounds and inhibitors to titrate specific binding to receptors and transporters. Most enzyme assays (CYPs, kinases, phosphatases, proteases, HDACs) used recombinant protein and specific substrates (fluorescence mostly, some colorimetric and radioactive) and inhibitors, followed by a biochemical separation of substrate and product. All assays for the biochemical HTS were initially run in duplicate at a single concentration (10 uM for CYP450 assays and 25 uM for all others). […] Each assay was run with positive and negative controls, and concurrent controls on every plate. The follow-up (secondary) screen tested active chemical-pairs in concentration series, as well as a few additional assays not tested in the primary screen, some selected negative inactives, and several cases re-run in the concentration series for confirmatory purposes.
For `O=C(OCCOCCOC(=O)c1ccccc1)c1ccccc1`, the molecule was called inactive.
Take `NC(=O)N1C(=O)C(C(=O)c2cc(Cl)cs2)c2cc(F)c(Cl)cc21` (stereo unspecified): the AC50 (usually the concentration at which the activity in the assay is half-maximal) was 25 µM (active).
`O=c1c(-c2ccc(O)cc2)coc2cc(O)ccc12`: the concentration at half-maximal activity (AC50) was 14 µM (active).
On to `CCC(=C(c1ccc(O)cc1)c1ccc(OCCN(C)C)cc1)c1ccccc1`, for which the AC50 is 4.37 µM (active) and 3.09 µM (active); the molecule was classed as inactive.
For the molecule `Cc1oc(-c2ccccc2)nc1CCOc1ccc(C[C@H](Nc2ccccc2C(=O)c2ccccc2)C(=O)O)cc1`, the AC50 was 4.35 µM (active).
On the same count and under the same terms, as for `CCCCCCCCCCCCc1ccccc1S(=O)(=O)O`, the figure is 6.37 µM (active); as for `CC[C@H](c1ccc(O)cc1)[C@@H](CC)c1ccc(O)cc1`, 822 nM (active) and 258 nM (active); as for `CCN(CC)CCNc1ccc(CNC=O)c2sc3ccc(OC)cc3c(=O)c12`, 6.96 µM (active).
For `CCCOc1sc(C(=O)N2CCC(c3cc(CN)ccc3F)CC2)c(C)c1Br`, the call was inactive.
As to `CC1=C(/C=C/C(C)=C/C=C/C(C)=C/C(=O)O)C(C)(C)CCC1`, the outcome was inactive.
